Results on six molecules are retold here after PubChem BioAssay.

Each structure is given as a SMILES string. Several values for one entry are separate records, joined by “and”; a condition that tells them apart may be missing. Identical values can stand only once. Inconclusive results are not listed. Some structures have more than one record in an assay (separate samples or runs), and their calls can disagree. Activity calls are given as the source filed them.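 The calls were made as follows, unless noted: active = compounds whose cell count with miR-34 switched on is under 0.7 times the count with it off; inactive = the rest.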

The first assay in a line: JHH-DIPG-1 glioma cell viability, MIPE5.0 library, CellTiter-Glo luminescence, qHTS (AID 1347067; cut-off not given, nearly all actives have AC50 up to about 26 µM;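 also: cells exposed to compound for 48 hours before readout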). To be noted: JHH-DIPG-1 glioma viability, CellTiter-Glo ATP luminescence. Background: ATP-based viability assays read luminescence as a measure of living cells.
On to `O=c1c(-c2ccc(O)cc2)coc2cc(O)ccc12`, for which the molecule was called inactive.

Take `C[C@@]12C(=O)OC(=O)[C@]1(C)[C@H]1CC[C@@H]2O1`: the AC50 was 2.35 µM (active).

With `CCOC(=O)C1=C(O)C(=O)N(Cc2ccccc2)C1`, the molecule was called inactive.

Turning to `NC(=O)c1cccc(N)c1`, the molecule was called inactive.

The nature of a further assay: growth inhibition of DIPG cells – cell-based, MIPE5.0 library, qHTS (AID 1347068; cut-off not given, nearly all actives have IC50 up to about 30 µM;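 as to IC50: cells exposed to compound for 48 hours before viability readout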). Particulars: SU-DIPG-XXV viability. (In general: qHTS replaces the single test concentration by a dilution series.)
Turning to `O=c1c(-c2ccc(O)cc2)coc2cc(O)ccc12`, the outcome was inactive.

`C[C@@]12C(=O)OC(=O)[C@]1(C)[C@H]1CC[C@@H]2O1`: the IC50 was 2.95 µM (active).

Turning to `NC(=O)c1cccc(N)c1`, the result was inactive.

The next assay in a line: viability loss with induced miR-34 in A549 – imaging, A549 dox-inducible miR-34, nuclei and caspase counts, primary screen (AID 1347080). To be noted: A549 miR-34 inducible, Hoechst nuclei count, 48 h; stronger effect = lower value; cell number ratio, induced over uninduced.
`C[C@@]12C(=O)OC(=O)[C@]1(C)[C@H]1CC[C@@H]2O1`: the fold change is 0.592 (active) and 1.01 (inactive).

As for `CCCC(=O)Nc1ncnc2c1ncn2[C@@H]1O[C@@H]2COP(=O)(O)O[C@H]2[C@H]1OC(=O)CCC`, the fold change is 1.04 (inactive) and 0.902 (inactive).

Regarding `CCOC(=O)C1=C(O)C(=O)N(Cc2ccccc2)C1`, the fold change was 0.926 (inactive) and 0.964 (inactive).

Regarding `O=C(O)c1cc([N+](=O)[O-])ccc1NCCCc1ccccc1`, the fold change was 1.03 (inactive) and 0.858 (inactive) and 0.935 (inactive).

Still in this assay, the particulars now being: A549 miR-34 inducible, Hoechst nuclei count, 48 h; measured here: relative caspase fold change +Dox/-Dox.
With `C[C@@]12C(=O)OC(=O)[C@]1(C)[C@H]1CC[C@@H]2O1`, the fold change is 2.6 and 1.41.

Regarding `CCCC(=O)Nc1ncnc2c1ncn2[C@@H]1O[C@@H]2COP(=O)(O)O[C@H]2[C@H]1OC(=O)CCC`, the fold change is 0.758 and 0.739.

For the molecule `CCOC(=O)C1=C(O)C(=O)N(Cc2ccccc2)C1`, the fold change was 1.46 and 1.07.

Turning to `O=C(O)c1cc([N+](=O)[O-])ccc1NCCCc1ccccc1`, the fold change was 1.22 and 0.934 and 0.883.

Still in this assay, the particulars now being: A549 miR-34 inducible, Hoechst nuclei count, 48 h; measured here: total cells with miR-34 induction; stronger effect = lower value.
Consider `C[C@@]12C(=O)OC(=O)[C@]1(C)[C@H]1CC[C@@H]2O1`, for which the cell count was 223 and 535.

Take `CCCC(=O)Nc1ncnc2c1ncn2[C@@H]1O[C@@H]2COP(=O)(O)O[C@H]2[C@H]1OC(=O)CCC`: the cell count was 5610 and 9020.

As for `CCOC(=O)C1=C(O)C(=O)N(Cc2ccccc2)C1`, the cell count is 9870 and 8960.

`O=C(O)c1cc([N+](=O)[O-])ccc1NCCCc1ccccc1`: the cell count was 10800 and 5570 and 8160.

The same assay, now with this note: A549 miR-34 inducible, Hoechst nuclei count, 48 h; measured here: total cells without miR-34 induction.
For the molecule `C[C@@]12C(=O)OC(=O)[C@]1(C)[C@H]1CC[C@@H]2O1`, the cell count is 376 and 530.

For `CCCC(=O)Nc1ncnc2c1ncn2[C@@H]1O[C@@H]2COP(=O)(O)O[C@H]2[C@H]1OC(=O)CCC`, the cell count is 5380 and 10000.

Consider `CCOC(=O)C1=C(O)C(=O)N(Cc2ccccc2)C1`, for which the cell count was 10700 and 9300.

In the case of `O=C(O)c1cc([N+](=O)[O-])ccc1NCCCc1ccccc1`, the cell count is 10500 and 6480 and 8730.

What is called AC50 is the concentration at which the activity in the assay is half-maximal. In general, IC50 refers to the concentration that gives 50% inhibition.
